The results in this text go back to PubChem BioAssay (NCATS).

Results filed as inconclusive are left out. Activity calls are given as the source filed them. The call rests on the fitted dose curve; in most records, active means well fitted inhibition curve with a large enough effect; inconclusive means small, poorly fitted or top-dose-only effect; inactive means flat fitted curve, though single readings scatter.

The subject of this assay is HEK293T. The assay is described as follows: qHTS assay to identify novel small-molecules to repurpose for Merkel cell carcinoma treatment (AID 1296009). Further: nearly all actives have a fitted effect of over 60% in size. To be noted: MCC and control cell lines, CellTiter-Glo viability, 72 h; series mostly up to 44.8 µM. An outline of the steps: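 CellTiter-Glo luminescence after 72 hr compound exposure at 37 degree celsius gave cell viability. Libraries NPC and MIPE were run as 8- and 11-point dose responses; RLUs normalized to DMSO (negative) and no-cell (cytotoxicity) controls.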
Background: In qHTS, concentration-response curves come from the screen itself.
Regarding `CC12CCC3C(C)(C)C(O)CCC3(C)C1Cc1c(oc(C(=O)O)cc1=O)O2` (stereo not given), the call was inactive.

In the case of `Cc1cc(O)cc(Oc2cc(C)c(C(=O)O)c(O)c2)c1`, the compound was called inactive.

For `C[C@@H]1O[C@@H](O[C@@H]2[C@@H](O)[C@H](O[C@@H]3[C@@H](O)[C@@H](O)[C@H](O[C@H]4[C@H](OC(=O)[C@]56CCC(C)(C)C[C@H]5C5=CCC7[C@@]8(C)C[C@H](O)[C@H](O[C@@H]9O[C@@H](C)[C@H](O)[C@@H](O)[C@H]9O)[C@@](C)(CO)C8CC[C@@]7(C)[C@]5(C)C[C@H]6O)O[C@H](C)[C@H](O)[C@@H]4O)O[C@H]3C)OC[C@H]2O)[C@H](O)[C@H](O)[C@H]1O` (stereo not given in full), the outcome is “inactive [at 9.27 µM]”.

`CC1CCC2(O1)C(C)(C)CC(O[C@@H]1O[C@H](CO[C@@H]3OC[C@](O)(CO)[C@H]3O)[C@@H](O)[C@H](O)[C@H]1O)CC2(C)O` (stereo not given in full): the “outcome” value is “inactive [at 17.4 µM]”.

Consider `C[C@@]12C[C@]3(O)O[C@H](O1)[C@]1(COC(=O)c4ccccc4)[C@H]3C[C@@]12O[C@@H]1O[C@H](COC(=O)c2ccccc2)[C@@H](O)[C@H](O)[C@H]1O`, for which the “outcome” value is “inactive [at 17.4 µM]”.

On to `C=C1CC[C@H]2[C@@H](/C=C(\C)C(=O)[C@@]3(OC(C)=O)C[C@H](C)[C@H](OC(C)=O)[C@@H]3[C@H]1OC(C)=O)C2(C)C`, for which the “outcome” value is “inactive [at 17.4 µM]”.

Regarding `NCc1c[nH]c(=S)n1C1CCc2c(F)cc(F)cc2C1` (stereo not given), the call was inactive.

Regarding `C/C=C/C1=CC2=CC(=O)C(C)(O)C(OC(=O)c3c(C)cc(O)cc3O)C2CO1` (stereo not given), the result was inactive.

Regarding `O=C1NC(=Nc2ccccc2F)S/C1=C\c1ccc(C(=O)O)cc1`, the outcome was inactive.

For `C=C[C@H]1[C@H](O[C@@H]2O[C@H](CO[C@@H]3OC[C@](O)(CO)[C@H]3O)[C@@H](O)[C@H](O)[C@H]2O)OC=C2C(=O)OCC[C@H]21`, the “outcome” value was “inactive [at 17.4 µM]”.

On to `CNC(=O)O[C@H]1COc2ccc(N3CCN(C4COC4)CC3)cc2[C@@H]1NC(=O)c1ccc(F)cc1`, for which the result was inactive.

As for `CC(=O)[C@@H]1CC[C@]2(C(=O)O)CC[C@]3(C)C(CCC4[C@@]5(C)CC[C@H](O)C(C)(C)C5CC[C@]43C)C12` (stereo not given in full), the “outcome” value is “inactive [at 17.4 µM]”.

`O=C(NCC(=O)N1CC[C@H](NC2CCC(O)(c3ccc(-c4ncccn4)cn3)CC2)C1)c1cccc(C(F)(F)F)c1` (stereo not given in full): the result was inactive.

Turning to `COC(=O)C[C@@H]1C(C(=O)O)=CO[C@@H](O[C@@H]2O[C@H](CO)[C@@H](O)[C@H](O)[C@H]2O)/C1=C\COC(=O)/C=C\c1ccccc1`, the “outcome” value was “inactive [at 17.4 µM]”.

In the case of `CC(=O)NCCCCn1c2c(c3ccccc31)C(=O)NCC2`, the result was inactive.

Consider `COC(=O)C1C(c2ccc(O)cc2)C(C(=O)OC)C1c1ccc(O)cc1` (stereo not given), for which the compound was classed as inactive.

On to `CC(=O)N1c2ccccc2C2(O)CC3C(=O)NC(CC(C)C)C(=O)N3C12` (stereo not given), for which the compound was called inactive.

For `CC(C)C1=CC2=CCC3[C@](C)(CCC[C@@]3(C)C(=O)O)C2CC1O` (stereo not given in full), the call was inactive.

As to `C[C@@H]1O[C@@H](OC[C@H]2O[C@@H](OCCc3ccccc3)[C@H](O)[C@@H](O)[C@@H]2O)[C@H](O)[C@H](O)[C@H]1O`, the “outcome” value is “inactive [at 17.4 µM]”.

`OCCc1ccc(O[C@@H]2O[C@H](CO)[C@@H](O)[C@H](O)[C@H]2O)c(O)c1`: the call was inactive.

As to `C/C=C(\C)C(=O)OC[C@H]1O[C@H](O[C@H]2O[C@H](CO)[C@@H](OC(=O)/C(C)=C/C)[C@H](O)[C@H]2O[C@@H]2O[C@H](CO)[C@@H](O)[C@H](O)[C@H]2O)[C@H](O[C@@H]2O[C@H](CO)[C@@H](O)[C@H](O)[C@H]2O)[C@@H](O)[C@@H]1O`, the outcome was “inactive [at 9.27 µM]”.

Turning to `COc1cc([C@H]2OC[C@]3(OC(C)=O)[C@@H](c4ccc(O[C@@H]5O[C@H](CO)[C@@H](O)[C@H](O)[C@H]5O)c(OC)c4)OC[C@H]23)ccc1O`, the “outcome” value was “inactive [at 17.4 µM]”.

As to `CCn1nnnc1NCc1ccc(C(C)C)cc1`, the compound was classed as inactive.

Consider `C=C1C[C@]23C[C@H]1CC[C@H]2[C@]1(C)CCC[C@@]2(CO)C(=O)O[C@H]([C@H]21)[C@@H]3O`, for which the outcome was inactive.

`CC(=O)O[C@@H]1C[C@]2(C)[C@@]3(CCC4[C@@]5(C)CC[C@H](O[C@@H]6O[C@H](C(=O)O)[C@@H](O)[C@H](O[C@@H]7O[C@H](CO)[C@H](O)[C@H](O)[C@H]7O[C@@H]7O[C@@H](C)[C@H](O)[C@@H](O)[C@H]7O[C@@H]7OC[C@](O)(CO)[C@H]7O)[C@H]6O[C@@H]6O[C@H](CO)[C@H](O)[C@H](O)[C@H]6O)C(C)(C)C5CC[C@]42C)O[C@@H](O)[C@]12C3CC(C)(C)[C@@H](OC(=O)/C=C/c1ccc(O)c(O)c1)[C@@H]2OC(=O)/C=C/c1ccccc1` (stereo not given in full): the outcome is “inactive [at 9.27 µM]”.
